Screening data (PubChem)
HIF-2a inh – HIF-2a inhibition | 786-0 RCC cells HIF-2a reporter, luciferase luminescence, overnight | inhibition, % at 18.8 µM | 0.72% of 360,000 active;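 active = inhibition of the luminescence signal of 40% or more relative to plate controls, in a single-dose primary screen at 18.75 µM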
KKLEB cytotox – reduces viability of KKLEB cystic fibrosis airway cells; KKLEB CF airway cells viability, ATPlite luminescence, overnight; hits give low values; cells stimulated with P. aeruginosa culture filtrate; activity change (cytotoxicity), % at 5 µM; 0.36% of 360,000 active;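 active = corrected activity change at or below -50% at 5 µM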
CF NFkB inh – cystic fibrosis NF-kB activation inhibition; KKLEB NF-kB-GFP reporter, PAF-induced, GFP fluorescence overnight; inhibition, % at 5 µM; 0.86% of 360,000 active; AID 588850;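 active = at least 50% inhibition at 5 µM, scaled per plate between neutral and stimulator controls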;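 also: PAF is a Pseudomonas aeruginosa culture filtrate used as stimulus; plate controls were PAF-stimulated DMSO wells for no effect and unstimulated DMSO wells for full effect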
Peg3 prom inh – reduces Peg3 promoter-driven luciferase expression in HeLa; HeLa PEG-Prom luciferase reporter, luminescence, overnight; inhibition, % at 20 µM; 1.7% of 360,000 active;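 active = inhibition of at least 50% at 20 µM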
MITF TRPM1 inh – MITF TRPM1 promoter inhibition in SK-MEL-5 cells | SK-MEL-5 TRPM1 promoter luciferase, 24 h | inhibition, % at 12.5 µM | 0.83% of 330,000 active | AID 488899;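 active = mean inhibition across replicates of 60% or more, whatever share of single replicates reaches that level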
Shn3 3UTR inh – Schnurri-3 reporter inhibition in Clone20 osteoblasts; 0.52% of 360,000 active; inhibition, % at 12.5 µM; Clone20 osteoblast Shn3 3'UTR firefly luciferase, 24 h;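 active = mean inhibition of at least 75% with every replicate also reaching 75%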;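 also: 0% = median of neutral control wells and 100% = pilot-screen positive control compound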
Mdm2 MdmX conf – Mdm2/MdmX (human) interaction inhibition, confirmed. inhibition, % at 8 µM. AID 504601. 99% of 740 active. SaOS-2 split-luciferase Mdm2/MdmX complementation, luminescence. shares compounds with HIF-2a inh;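 active = mean inhibition of the luminescence signal across two replicates at or above 26 percent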
HIF-2a inh conf – confirmation of HIF-2a inhibitors; 786-0 RCC cells, HIF-2a luciferase reporter luminescence, overnight; shares compounds with HIF-2a inh; 56% of 1,800 active; inhibition, % at 18.8 µM;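 active = mean inhibition across four replicates of at least 40 percent at the single tested concentration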
HIF-1a cs – inhibits HIF-1a reporter, a counter-screen for HIF-2a inhibitors; AID 651589; inhibition, % at 18.8 µM; MiaPaCa-2 HIF-1a luciferase reporter, desferoxamine, overnight; shares compounds with HIF-2a inh; 72% of 1,800 active;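 active = mean inhibition of the reporter signal across four replicates at the single tested dose of 50% or more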
Active calls of the source: *; . = no result given. Rows were chosen to be rich in hits. Some 2.7% of all compounds tested hit in one or more screens of this group.

SMILES | HIF-2a inh | KKLEB cytotox | CF NFkB inh | Peg3 prom inh | MITF TRPM1 inh | Shn3 3UTR inh | HIF-2a inh conf | HIF-1a cs | others
NS(=O)(=O)c1ccc(CCNC(=O)c2ccc([N+](=O)[O-])s2)cc1 | -5 | 1 | 6 | -4 | 56 | 1 | . | .
O=C(CCCc1ccccc1)NC1CC1 | -28 | -4 | -2 | -18 | -6 | -12 | . | .
Cn1c(=O)c2c(ncn2CC(=O)OCC(=O)NCc2ccc(F)cc2)n(C)c1=O | 15 | 14 | -30 | 2 | . | -20 | . | .
CCn1c(Cl)c(C=O)s/c1=N\S(=O)(=O)c1ccccc1 | 95* | -85* | 88* | 105* | 98* | 99* | 99* | 105* | Mdm2 MdmX conf=103*
COc1ccc(/C(C)=N/NC(=O)c2nnn(-c3nonc3N)c2-c2cccs2)cc1OC | 10 | 8 | 24 | 1 | 6 | -1 | . | .
Cc1ccc(C(C)C)c(OCc2nn(CC(=O)c3ccc(Cl)cc3)c3[n+]2CCCCC3)c1 | 49* | -25 | 41 | 112* | 67* | 49 | 16 | 106*
COC(=O)c1ccc2c(=O)n(CCCCCC(=O)N3CCN(c4ccccc4)CC3)c(=O)[nH]c2c1 | 3 | 2 | -8 | 47 | 8 | 78 | . | .
CCOC(=O)C1=C(O)/C(=C/c2cn(CC(=O)NCC3CCCO3)c3ccccc23)SC1=Nc1ccc(C)cc1 (centres undefined) | -19 | -56* | 58* | 59* | 88* | 69 | . | . | Mdm2 MdmX conf=86*
COc1cc(OC)c(OC)cc1/C=N/Nc1nc2ccccc2[nH]1 | 20 | 13 | -1 | 0 | 8 | -3 | . | .
CN(C)CCCn1cnc2c(c1=N)C(c1ccccc1)c1ccc3ccccc3c1O2 (centres undefined) | 93* | -28 | -8 | 109* | 99* | 3 | 10 | 106* | Mdm2 MdmX conf=103*
O=C(Nc1cccc(S(=O)(=O)N2CCCCC2)c1)c1ccc([N+](=O)[O-])o1 | 64* | -14 | 88* | 53* | 80* | 69 | 34 | 104*
Cn1c(COc2cccc3ccccc23)nnc1SCC(=O)OC1CCCCC1 | 67* | 8 | 6 | 6 | -5 | -3 | 28 | -4
CCc1cc(=O)oc2cc(C)cc(OCC(=O)NCCCN3CCOCC3)c12 | 1 | -6 | -3 | -5 | -9 | 9 | . | .
O=C(CCCSc1nc2ccccc2s1)NC1=NCCS1 | 72* | 0 | 2 | -83 | 10 | -14 | 85* | 47
Cc1cccc(Nc2nc(N)nc(CCl)n2)c1C | -14 | -85* | 100* | 58* | . | -11 | . | . | Mdm2 MdmX conf=103*
CC(C)=CCC/C(C)=C/CNC(=O)C[C@H]1C[C@H](C(=O)N2CCOCC2)[C@@]2(CCC3CCCC3)c3[nH]c4cc(CCC(=O)N(C)C)ccc4c3CCN2C1=O | 80* | -2 | -1 | 49 | 15 | 53 | -6 | 106*
CCOc1ccc(OCc2ccc(C(=O)O)o2)cc1 | 42* | -5 | 8 | 45 | 45 | 8 | 27 | -22
COc1ccccc1-c1oc2ccccc2c1C#CC1(O)CCCCC1 | 27 | -1 | 0 | 5 | -10 | -9 | . | .
N#Cc1cc2c(nc1SCC(=O)Nc1sc3c(c1C#N)CCC3)CCC2 | -106 | -6 | 2 | -191 | -48 | -62 | . | .
CCCCCCCCCCOC(=O)Cn1c(COc2ccc(Cl)cc2)[n+](C)c2ccccc21 | 19 | 1 | 12 | 98* | 28 | 96* | . | . | Mdm2 MdmX conf=103*
O=C(NCCCC(=O)N1CCCCC1)c1ccc(Cl)cc1 | 14 | -3 | 28 | 5 | 3 | 6 | . | .
CC(=O)Nc1ccc(NC(=O)CS(=O)(=O)c2cn(CC(=O)N3CCC(C)CC3)c3ccccc23)cc1 | 12 | 15 | -13 | 7 | 7 | -22 | . | .
COc1ccc(C(C(=O)NC2CCCCC2)N(C(=O)CCl)c2ccc(Cl)cc2)cc1 (centres undefined) | 27 | -99* | 97* | 74* | 79* | 94* | . | . | Mdm2 MdmX conf=98*
Cc1noc(C)c1S(=O)(=O)N(C)C[C@H]1OCc2cnnn2CCCC(=O)N([C@@H](C)CO)C[C@H]1C | 8 | -2 | 15 | -7 | . | 5 | . | .
CC12CCC(=O)C=C1CCC1C2CCC2(C)C1CC[C@]2(O)C(=O)CO (some centres undefined) | 11 | -4 | 26 | 1 | 10 | 15 | . | .
SMILES | HIF-2a inh | KKLEB cytotox | CF NFkB inh | Peg3 prom inh | MITF TRPM1 inh | Shn3 3UTR inh | HIF-2a inh conf | HIF-1a cs | others
C=C(C(=O)c1ccccc1)C(c1ccccc1)C(C)C(=O)c1ccccc1 (centres undefined) | 81* | -13 | 0 | 38 | 10 | -4 | 45* | 96*
O=C(CNC(=O)c1ccccc1Br)Nc1cccc(S(=O)(=O)Nc2ccccc2Cl)c1 | 19 | 7 | -13 | 7 | 9 | 15 | . | .
CCOC(=O)COc1ccc(S(=O)(=O)N2CCN(c3ccc(F)cc3)CC2)cc1 | 43* | 2 | -14 | 2 | -5 | -12 | -1 | 0
C=C(C(=O)c1ccccc1)C(C(=C)C(=O)c1ccccc1)c1ccc(OC)cc1 | 61* | -19 | 36 | 105* | 82* | 97* | 59* | 103* | Mdm2 MdmX conf=103*
COc1ccc(-c2csc(NC(=O)CSc3nnc(Nc4ccccc4C)s3)n2)cc1 | -15 | -3 | -10 | 11 | 3 | 7 | . | .
O=C(Nc1cccc(Cl)c1)Nc1nnc(-c2ccncc2)s1 | -14 | -58* | 73* | 29 | -3 | 35 | . | . | Mdm2 MdmX conf=102*
COC(=O)c1cc(=O)n(Cc2ccc(F)cc2)c(=Nc2ccccc2)s1 | 53* | 0 | 18 | 55* | 20 | -1 | 26 | 48
COc1ccc(-c2csc3ncnc(NCCCO)c23)cc1 | 41* | -5 | 49 | 30 | -3 | 10 | 9 | 46
CS(=O)(=O)c1nc(-c2ccc(Br)cc2)cc(-c2ccccc2)c1C#N | 97* | -66* | 80* | 113* | 6 | 98* | 20 | 100* | Mdm2 MdmX conf=103*
CC(C)(C)[C@H]1COC(=O)[C@H](Cc2ccc(F)cc2)CC/C=C/C[C@@H](CC(=O)N[C@H](CO)Cc2ccccc2)C(=O)N1 | -2 | -6 | 13 | -10 | -4 | 2 | . | .
Cc1ccc(S(=O)(=O)CC(CN2CCOCC2)N2CCOCC2)cc1 (centres undefined) | 9 | 13 | -11 | 6 | 16 | -16 | . | .
COc1cccc(NC(=O)/C=C/c2ccccc2[N+](=O)[O-])c1 | -236 | -8 | -2 | -259 | -52 | -90 | . | .
CC(C)Oc1ccc(CCC(=O)NNC(=O)CCC(=O)O)cc1 | 2 | -2 | -6 | 18 | 1 | 14 | . | .
NC(=O)NC(=O)COC(=O)CCCSc1nc2ccccc2s1 | 71* | 3 | 2 | 18 | 17 | 17 | 83* | 62*
